Columns and labels:
Assay in all cases: log2 ratio of Biotin-Ahx-Ub-VS probe labelling (fragment/DMSO); higher = less target engagement (more negative = stronger competition), active = hit call of the paper (q ≤ 0.05, log2 ratio ≤ -1)
Conditions in all cases: compound concentration: 200 uM; treatment time: 3 h
[1] = biological target: T1, USP42 (UniProt Q9H9J4)
T1 sequence (whole entry): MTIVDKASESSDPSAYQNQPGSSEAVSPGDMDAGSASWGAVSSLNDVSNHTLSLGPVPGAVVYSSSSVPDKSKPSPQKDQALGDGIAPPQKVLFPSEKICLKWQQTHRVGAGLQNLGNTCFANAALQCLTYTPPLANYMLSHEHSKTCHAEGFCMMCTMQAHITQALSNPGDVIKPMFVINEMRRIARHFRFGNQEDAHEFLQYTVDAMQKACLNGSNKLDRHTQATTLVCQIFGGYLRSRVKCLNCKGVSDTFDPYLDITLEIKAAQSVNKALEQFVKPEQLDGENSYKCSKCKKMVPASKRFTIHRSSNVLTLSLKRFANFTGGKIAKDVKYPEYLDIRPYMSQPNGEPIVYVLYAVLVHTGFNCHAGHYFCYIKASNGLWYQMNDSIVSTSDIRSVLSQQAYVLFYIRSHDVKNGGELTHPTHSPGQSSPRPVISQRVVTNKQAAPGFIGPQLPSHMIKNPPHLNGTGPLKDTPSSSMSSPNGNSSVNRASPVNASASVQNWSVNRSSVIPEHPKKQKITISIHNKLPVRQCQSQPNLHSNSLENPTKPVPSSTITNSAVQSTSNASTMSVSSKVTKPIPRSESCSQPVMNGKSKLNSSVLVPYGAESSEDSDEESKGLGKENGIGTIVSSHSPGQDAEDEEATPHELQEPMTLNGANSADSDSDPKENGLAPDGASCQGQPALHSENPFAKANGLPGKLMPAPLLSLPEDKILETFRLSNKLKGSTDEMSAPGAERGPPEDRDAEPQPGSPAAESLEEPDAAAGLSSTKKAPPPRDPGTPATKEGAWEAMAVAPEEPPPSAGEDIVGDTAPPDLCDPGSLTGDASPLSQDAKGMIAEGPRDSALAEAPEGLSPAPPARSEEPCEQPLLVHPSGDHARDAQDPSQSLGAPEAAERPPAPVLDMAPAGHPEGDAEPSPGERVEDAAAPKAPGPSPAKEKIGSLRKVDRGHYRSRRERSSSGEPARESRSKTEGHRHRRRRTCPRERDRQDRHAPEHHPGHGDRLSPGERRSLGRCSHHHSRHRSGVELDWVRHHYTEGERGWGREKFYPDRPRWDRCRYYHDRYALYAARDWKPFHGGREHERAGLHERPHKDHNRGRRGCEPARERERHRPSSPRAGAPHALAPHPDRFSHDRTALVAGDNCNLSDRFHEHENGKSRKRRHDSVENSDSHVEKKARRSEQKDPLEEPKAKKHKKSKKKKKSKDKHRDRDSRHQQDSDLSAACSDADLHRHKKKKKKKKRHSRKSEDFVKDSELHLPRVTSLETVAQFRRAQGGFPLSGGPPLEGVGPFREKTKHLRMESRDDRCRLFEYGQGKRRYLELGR
Outline: (§1)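 HEK293T lysate (495 µg per sample, in Tris/CHAPS/IGEPAL buffer with protease inhibitors) was exposed in triplicate for 3 h to fragment at 200 µM or to vehicle, then to Biotin-Ahx-Ub-VS at 0.5 µM final for 1 h. Labelled DUBs were enriched on NeutrAvidin, digested with LysC and trypsin, and analysed by diaPASEF LC-MS/MS. Spectronaut label-free quantities were normalised to the global median, and values are average log2 ratios of fragment over vehicle from an unpaired t-test. Only proteins with ≥2 unique peptides were used.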

[2] = biological target: USP46 (UniProt P62068)
Sequence of USP46 (P62068 whole entry): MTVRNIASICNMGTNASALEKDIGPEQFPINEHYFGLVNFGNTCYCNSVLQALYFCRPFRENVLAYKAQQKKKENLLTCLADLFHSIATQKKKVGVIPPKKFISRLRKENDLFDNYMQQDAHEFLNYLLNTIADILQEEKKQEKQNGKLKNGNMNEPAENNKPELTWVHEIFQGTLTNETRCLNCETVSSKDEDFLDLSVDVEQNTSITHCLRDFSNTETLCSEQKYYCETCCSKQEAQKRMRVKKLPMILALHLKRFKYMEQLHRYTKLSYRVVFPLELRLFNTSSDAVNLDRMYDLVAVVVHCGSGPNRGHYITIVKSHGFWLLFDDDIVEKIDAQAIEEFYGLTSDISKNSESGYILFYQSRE
Outline: as §1

[3] = biological target: T2, USP47 (UniProt Q96K76)
T2 sequence (whole entry): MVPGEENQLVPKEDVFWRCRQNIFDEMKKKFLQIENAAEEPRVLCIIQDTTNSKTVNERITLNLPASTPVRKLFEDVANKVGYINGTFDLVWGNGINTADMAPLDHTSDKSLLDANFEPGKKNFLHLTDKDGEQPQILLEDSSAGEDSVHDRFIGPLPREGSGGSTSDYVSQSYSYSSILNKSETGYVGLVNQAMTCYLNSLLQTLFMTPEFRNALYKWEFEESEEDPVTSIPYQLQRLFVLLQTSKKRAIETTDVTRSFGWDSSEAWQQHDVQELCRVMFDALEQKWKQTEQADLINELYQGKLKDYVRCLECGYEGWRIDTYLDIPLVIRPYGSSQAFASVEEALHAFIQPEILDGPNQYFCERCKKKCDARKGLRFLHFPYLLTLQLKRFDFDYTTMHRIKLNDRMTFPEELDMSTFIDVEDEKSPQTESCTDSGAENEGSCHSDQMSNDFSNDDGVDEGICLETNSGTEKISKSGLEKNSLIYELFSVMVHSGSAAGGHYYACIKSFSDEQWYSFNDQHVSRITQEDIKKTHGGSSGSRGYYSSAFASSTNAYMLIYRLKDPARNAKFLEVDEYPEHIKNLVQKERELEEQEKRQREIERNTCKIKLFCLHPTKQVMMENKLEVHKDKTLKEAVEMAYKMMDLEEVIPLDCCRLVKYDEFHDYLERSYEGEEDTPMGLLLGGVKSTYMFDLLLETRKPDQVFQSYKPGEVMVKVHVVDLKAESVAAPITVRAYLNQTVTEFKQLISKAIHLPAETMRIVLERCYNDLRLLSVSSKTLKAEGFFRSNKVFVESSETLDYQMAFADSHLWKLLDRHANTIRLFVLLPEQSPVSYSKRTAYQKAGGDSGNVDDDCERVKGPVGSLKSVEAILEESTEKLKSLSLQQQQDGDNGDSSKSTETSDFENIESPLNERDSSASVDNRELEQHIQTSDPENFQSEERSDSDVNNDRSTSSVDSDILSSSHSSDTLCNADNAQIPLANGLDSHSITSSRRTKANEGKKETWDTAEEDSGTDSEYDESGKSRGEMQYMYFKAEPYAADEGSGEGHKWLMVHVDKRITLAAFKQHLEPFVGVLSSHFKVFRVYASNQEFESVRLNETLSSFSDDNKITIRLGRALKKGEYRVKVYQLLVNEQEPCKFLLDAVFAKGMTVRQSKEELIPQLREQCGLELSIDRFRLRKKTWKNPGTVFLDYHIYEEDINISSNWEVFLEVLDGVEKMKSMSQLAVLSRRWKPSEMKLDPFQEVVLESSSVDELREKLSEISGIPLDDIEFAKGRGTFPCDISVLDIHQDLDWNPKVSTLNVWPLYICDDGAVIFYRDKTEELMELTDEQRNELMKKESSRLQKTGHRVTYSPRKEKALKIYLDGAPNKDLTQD
Outline: as §1

[4] = biological target: T3, USP48 (UniProt Q86UV5)
T3 sequence (whole entry): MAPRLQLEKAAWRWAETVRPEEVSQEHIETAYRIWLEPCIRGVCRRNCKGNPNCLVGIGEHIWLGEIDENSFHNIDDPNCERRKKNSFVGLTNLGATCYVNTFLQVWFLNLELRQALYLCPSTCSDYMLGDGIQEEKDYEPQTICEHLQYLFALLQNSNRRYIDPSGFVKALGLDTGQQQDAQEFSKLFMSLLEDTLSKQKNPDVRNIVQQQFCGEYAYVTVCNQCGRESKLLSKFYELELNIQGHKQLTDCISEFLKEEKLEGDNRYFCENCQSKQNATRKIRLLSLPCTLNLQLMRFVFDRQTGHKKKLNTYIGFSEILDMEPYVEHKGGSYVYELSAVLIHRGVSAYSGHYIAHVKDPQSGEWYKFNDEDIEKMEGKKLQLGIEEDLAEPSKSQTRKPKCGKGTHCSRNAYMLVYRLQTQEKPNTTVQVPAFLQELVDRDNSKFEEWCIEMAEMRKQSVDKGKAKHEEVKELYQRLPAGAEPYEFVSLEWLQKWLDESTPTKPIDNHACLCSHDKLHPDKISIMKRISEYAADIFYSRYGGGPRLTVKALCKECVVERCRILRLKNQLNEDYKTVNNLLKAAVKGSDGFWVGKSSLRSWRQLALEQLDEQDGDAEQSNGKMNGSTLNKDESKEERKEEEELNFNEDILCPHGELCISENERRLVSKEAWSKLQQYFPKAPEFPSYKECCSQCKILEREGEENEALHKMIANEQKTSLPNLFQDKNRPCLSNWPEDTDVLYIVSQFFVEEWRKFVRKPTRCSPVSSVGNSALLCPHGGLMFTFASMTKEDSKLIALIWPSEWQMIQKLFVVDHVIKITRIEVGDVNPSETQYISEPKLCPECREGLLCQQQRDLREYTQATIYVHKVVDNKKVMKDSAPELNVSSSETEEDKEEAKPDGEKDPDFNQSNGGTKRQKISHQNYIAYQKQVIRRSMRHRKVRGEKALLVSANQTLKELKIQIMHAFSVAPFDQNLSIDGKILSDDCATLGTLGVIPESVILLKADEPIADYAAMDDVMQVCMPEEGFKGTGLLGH
Outline: as §1

[5] = biological target: T4, USP5 (UniProt P45974)
T4 sequence (whole entry): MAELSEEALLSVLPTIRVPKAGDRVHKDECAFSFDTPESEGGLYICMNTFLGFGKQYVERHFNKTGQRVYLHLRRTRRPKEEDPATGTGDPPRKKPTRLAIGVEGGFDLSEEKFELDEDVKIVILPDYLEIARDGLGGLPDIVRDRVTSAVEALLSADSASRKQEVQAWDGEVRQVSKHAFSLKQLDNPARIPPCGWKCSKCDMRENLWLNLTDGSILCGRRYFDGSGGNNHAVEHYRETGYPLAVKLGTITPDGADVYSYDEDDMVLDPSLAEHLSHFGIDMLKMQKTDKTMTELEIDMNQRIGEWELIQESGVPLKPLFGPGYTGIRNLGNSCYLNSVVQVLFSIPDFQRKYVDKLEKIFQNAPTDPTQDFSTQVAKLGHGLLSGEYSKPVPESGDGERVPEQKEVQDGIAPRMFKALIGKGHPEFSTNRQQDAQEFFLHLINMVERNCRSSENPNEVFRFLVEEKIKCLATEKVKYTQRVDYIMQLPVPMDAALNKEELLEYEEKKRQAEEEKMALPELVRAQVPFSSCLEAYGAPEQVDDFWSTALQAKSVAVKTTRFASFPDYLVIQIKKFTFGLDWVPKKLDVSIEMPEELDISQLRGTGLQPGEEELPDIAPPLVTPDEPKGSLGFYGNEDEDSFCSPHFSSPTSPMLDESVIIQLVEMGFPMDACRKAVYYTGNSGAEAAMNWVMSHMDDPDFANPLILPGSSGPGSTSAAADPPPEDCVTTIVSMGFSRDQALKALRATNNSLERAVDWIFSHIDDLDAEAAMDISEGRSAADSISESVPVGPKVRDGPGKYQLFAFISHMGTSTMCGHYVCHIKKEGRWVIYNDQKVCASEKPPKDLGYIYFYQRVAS
Outline: as §1

[6] = biological target: USP54 (UniProt Q70EL1)
Sequence of USP54 (Q70EL1 whole entry): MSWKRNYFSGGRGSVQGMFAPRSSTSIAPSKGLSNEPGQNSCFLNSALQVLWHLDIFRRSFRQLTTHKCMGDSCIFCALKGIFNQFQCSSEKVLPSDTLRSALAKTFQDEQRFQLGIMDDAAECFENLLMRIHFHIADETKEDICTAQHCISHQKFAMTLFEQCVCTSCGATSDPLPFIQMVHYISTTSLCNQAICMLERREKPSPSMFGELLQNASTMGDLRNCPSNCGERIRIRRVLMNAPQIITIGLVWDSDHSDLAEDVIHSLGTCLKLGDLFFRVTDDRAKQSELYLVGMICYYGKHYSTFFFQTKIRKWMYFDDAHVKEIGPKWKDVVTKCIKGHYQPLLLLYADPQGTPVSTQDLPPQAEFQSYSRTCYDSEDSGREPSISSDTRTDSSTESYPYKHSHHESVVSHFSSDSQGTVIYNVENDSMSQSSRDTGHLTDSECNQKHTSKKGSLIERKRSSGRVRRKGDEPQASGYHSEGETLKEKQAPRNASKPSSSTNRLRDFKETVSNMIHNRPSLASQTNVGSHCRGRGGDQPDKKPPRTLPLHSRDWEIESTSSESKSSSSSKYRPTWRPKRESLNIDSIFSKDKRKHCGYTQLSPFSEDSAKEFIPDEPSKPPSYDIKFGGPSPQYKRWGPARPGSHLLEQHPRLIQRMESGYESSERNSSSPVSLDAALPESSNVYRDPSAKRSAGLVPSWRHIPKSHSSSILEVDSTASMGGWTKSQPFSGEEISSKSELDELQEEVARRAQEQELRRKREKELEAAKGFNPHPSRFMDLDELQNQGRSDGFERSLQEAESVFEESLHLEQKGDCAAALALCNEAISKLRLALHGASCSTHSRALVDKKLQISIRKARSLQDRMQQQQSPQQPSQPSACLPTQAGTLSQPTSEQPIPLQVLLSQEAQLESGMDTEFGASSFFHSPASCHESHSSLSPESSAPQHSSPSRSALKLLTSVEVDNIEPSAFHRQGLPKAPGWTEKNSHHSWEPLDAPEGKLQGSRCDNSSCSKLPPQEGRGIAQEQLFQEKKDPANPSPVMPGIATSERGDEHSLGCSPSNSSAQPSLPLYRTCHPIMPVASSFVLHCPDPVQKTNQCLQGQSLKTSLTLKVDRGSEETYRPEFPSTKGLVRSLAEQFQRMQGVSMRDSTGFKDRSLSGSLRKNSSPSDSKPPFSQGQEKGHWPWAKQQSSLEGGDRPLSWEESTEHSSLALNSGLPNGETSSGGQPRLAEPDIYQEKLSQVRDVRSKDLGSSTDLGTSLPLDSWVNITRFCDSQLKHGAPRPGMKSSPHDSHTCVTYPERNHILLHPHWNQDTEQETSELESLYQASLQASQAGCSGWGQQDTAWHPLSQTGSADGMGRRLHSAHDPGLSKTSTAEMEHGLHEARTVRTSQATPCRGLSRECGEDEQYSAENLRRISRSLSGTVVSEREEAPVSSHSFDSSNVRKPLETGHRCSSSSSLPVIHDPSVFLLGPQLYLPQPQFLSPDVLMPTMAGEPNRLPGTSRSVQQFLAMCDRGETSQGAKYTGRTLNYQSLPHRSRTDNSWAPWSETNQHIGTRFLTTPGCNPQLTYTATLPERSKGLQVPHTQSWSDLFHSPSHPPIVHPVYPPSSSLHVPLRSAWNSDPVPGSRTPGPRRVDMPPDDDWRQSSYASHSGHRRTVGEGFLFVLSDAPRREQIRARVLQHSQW
Outline: as §1

[7] = biological target: USP7 (UniProt Q93009)
Sequence of USP7 (Q93009 whole entry, looked up): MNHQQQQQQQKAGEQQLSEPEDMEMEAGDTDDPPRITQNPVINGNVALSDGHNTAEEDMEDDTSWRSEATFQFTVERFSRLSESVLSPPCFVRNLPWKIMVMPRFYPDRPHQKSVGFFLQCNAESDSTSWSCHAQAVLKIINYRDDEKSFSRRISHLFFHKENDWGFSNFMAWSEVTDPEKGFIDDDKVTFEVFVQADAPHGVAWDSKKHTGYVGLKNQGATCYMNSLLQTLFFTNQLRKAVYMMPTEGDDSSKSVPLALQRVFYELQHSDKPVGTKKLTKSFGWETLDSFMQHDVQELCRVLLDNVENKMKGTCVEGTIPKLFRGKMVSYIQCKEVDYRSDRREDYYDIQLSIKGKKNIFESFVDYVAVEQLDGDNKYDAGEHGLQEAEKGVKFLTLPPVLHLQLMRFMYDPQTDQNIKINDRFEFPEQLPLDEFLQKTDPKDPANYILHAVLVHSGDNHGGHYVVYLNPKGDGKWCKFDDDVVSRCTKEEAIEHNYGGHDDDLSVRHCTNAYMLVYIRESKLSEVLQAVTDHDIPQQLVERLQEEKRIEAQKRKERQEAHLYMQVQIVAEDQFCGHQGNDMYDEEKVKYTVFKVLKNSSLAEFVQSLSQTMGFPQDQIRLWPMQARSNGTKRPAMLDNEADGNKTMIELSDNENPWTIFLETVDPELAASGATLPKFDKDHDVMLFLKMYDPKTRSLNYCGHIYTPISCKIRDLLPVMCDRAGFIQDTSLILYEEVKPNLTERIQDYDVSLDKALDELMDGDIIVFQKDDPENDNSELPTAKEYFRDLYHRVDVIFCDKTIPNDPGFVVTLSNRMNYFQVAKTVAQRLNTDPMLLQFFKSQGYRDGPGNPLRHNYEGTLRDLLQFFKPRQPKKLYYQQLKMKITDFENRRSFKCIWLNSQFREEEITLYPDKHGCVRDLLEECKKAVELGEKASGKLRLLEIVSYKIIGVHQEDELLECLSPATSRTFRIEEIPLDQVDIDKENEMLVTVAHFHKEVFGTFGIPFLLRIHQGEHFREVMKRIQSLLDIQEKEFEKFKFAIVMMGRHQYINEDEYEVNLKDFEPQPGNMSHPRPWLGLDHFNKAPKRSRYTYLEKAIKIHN
Outline: as §1

[8] = biological target: T5, USP8 (UniProt P40818)
T5 sequence (whole entry): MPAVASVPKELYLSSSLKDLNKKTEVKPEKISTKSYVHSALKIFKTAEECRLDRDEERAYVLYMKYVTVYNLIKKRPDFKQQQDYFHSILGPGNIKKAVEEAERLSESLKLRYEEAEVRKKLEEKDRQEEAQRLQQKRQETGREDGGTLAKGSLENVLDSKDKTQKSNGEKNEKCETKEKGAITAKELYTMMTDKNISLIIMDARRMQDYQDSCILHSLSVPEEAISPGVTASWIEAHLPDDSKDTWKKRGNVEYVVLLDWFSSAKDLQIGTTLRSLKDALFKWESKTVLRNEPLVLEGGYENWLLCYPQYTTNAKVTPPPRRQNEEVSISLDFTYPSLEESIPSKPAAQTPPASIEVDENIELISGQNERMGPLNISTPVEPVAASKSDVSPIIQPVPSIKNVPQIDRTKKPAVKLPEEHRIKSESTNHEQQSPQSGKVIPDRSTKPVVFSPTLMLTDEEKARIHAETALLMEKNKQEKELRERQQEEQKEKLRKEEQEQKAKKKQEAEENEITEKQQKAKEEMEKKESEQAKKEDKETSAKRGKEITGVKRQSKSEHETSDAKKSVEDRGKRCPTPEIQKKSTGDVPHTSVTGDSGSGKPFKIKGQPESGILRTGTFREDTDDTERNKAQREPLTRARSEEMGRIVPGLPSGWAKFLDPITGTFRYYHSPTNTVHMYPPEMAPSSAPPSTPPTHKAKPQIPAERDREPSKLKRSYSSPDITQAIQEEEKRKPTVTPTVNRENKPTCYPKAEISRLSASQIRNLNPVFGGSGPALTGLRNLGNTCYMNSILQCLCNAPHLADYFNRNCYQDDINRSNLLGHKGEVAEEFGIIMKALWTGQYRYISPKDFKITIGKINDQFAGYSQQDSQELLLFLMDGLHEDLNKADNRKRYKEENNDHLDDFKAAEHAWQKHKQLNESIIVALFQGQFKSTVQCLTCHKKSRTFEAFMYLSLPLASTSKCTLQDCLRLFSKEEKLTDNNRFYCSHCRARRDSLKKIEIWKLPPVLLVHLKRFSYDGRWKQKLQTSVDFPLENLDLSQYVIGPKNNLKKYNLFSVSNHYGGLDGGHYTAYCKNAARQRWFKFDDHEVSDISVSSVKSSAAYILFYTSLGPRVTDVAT
Outline: as §1

Measured: log2 ratio of Biotin-Ahx-Ub-VS probe labelling

CC(NC(=O)CCl)c1noc(Cc2ccccc2)n1 (stereo not drawn)
inactive: [1] 0.115 | [2] -0.0371 | [3] 0.0165 | [4] -0.394 | [5] -0.388 | [6] 0.507 | [7] -0.475 | [8] -0.579

From the supplement of paper PMC11732987, “Enantioselective OTUD7B fragment discovery through chemoproteomics screening and high-throughput optimisation” (Communications Chemistry, 2025)
